# Measured potencies and affinities stand elsewhere.
# System: Klebsiella pneumoniae
# Conditions: Concentration 32 ug.mL-1; ASSAY_TEST Inhibition of Bacterial Growth; detection method Absorption (OD600); MEDIA CAMHB; plate type 384well; NBS; CORNING #3640; time 18 hr
row,Compound,Inhibition
1,Cc1ccc(C=C2CN(C(=O)OC(C)(C)C)C/C(=C\c3ccc(C)cc3C)C2=O)c(C)c1,13.54%
2,COc1cc2c(cc1OC)C(=O)C(=Cc1ccco1)CC2,12.89%
3,COc1ccc2c(c1)C(=O)C(=Cc1cccnc1Br)CC2,8.16%
4,COc1cc2c(cc1OC)C(=O)C(=Cc1ccoc1)CC2,14.64%
5,COc1ccc2c(c1)CCC(=Cc1ccccn1)C2=O,8.96%
6,COc1ccc2c(c1)C(=O)C(=Cc1cncc(Br)c1)CC2,11.33%
7,COc1cccc2c1CCC(=Cc1ccco1)C2=O,9.39%
8,COc1ccc2c(c1)C(=O)C(=Cc1cnccc1OC)CC2,13.46%
9,COc1ccc2c(c1)CCC(=Cc1cccnc1Cl)C2=O,12.5%
10,COc1ccc2c(c1)CCC(=Cc1ccncc1)C2=O,14.05%
11,COc1ccc2c(c1)C(=O)C(=Cc1ccoc1)CC2,17.88%
12,COc1ccc2c(c1)CCC(=Cc1ccco1)C2=O,10.81%
13,COc1ccc2c(c1)C(O)C(=Cc1cccnc1Cl)CC2 (stereo unspecified),10.57%
14,COc1ccc2c(c1)CCC(=Cc1ccc(OC)nc1)C2=O,13.52%
15,COc1cccc2c1CCC(=Cc1ccoc1)C2=O,11.44%
16,CC(C)(C)OC(=O)N1CC(=Cc2ccoc2)C(=O)/C(=C/c2ccoc2)C1,21.57%

row,Compound,Inhibition
1,COc1ccc2c(c1)C(=O)C(=Cc1cccc(C=C3CCc4ccc(OC)cc4C3=O)c1)CC2,10.58%
2,COc1cccc2c1CCC(=Cc1cccc(C=C3CCc4c(OC)cccc4C3=O)c1)C2=O,0.44%
3,COc1ccc2c(c1)CCC(=Cc1cccnc1)C2=O,16.02%
4,COc1ccc2c(c1)C(=O)C(=Cc1ccccn1)CC2,11.4%
5,COc1ccc2c(c1)C(=O)C(=Cc1cccnc1Cl)CC2,12.62%
6,COc1ccc2c(c1)CCC(=Cc1cnccc1OC)C2=O,11.4%
7,COc1ccc(/C=C/C(=O)c2ccc(OCc3ccc(Br)cc3)cc2)cc1OC,12.55%
8,COc1ccc2c(c1)CCC(=Cc1ccoc1)C2=O,11.83%
9,COc1ccc2c(c1)C(=O)C(=Cc1ccco1)CC2,14.42%
10,CC(C)(C)OC(=O)N1CC(=Cc2ccco2)C(=O)/C(=C/c2ccco2)C1,8.12%
11,COc1ccc2c(c1)C(=O)C(=Cc1cccnc1OC)CC2,14.75%
12,COc1ccc2c(c1)CCC(=Cc1cccnc1Br)C2=O,13.02%
13,COc1ccc2c(c1)C(=O)C(=Cc1cccnc1)CC2,13.34%
14,COc1ccc2c(c1)C(=O)C(=Cc1cccnc1Cl)CC2.Cl,17.3%
15,COc1ccc2c(c1)CCC(=Cc1cncc(Br)c1)C2=O,10.09%

# Source: ChEMBL document CHEMBL4513147, “CO-ADD screening of Armstrong State University (GA, USA) compounds”
